From PubChem
M1 antagonist = M1 muscarinic receptor (rat) antagonism; P08482; CHO-M1 cells, Fluo-4 calcium, ACh EC80 antagonist mode; stronger effect = lower value; B-score at 10 µM; 64,000 tested, 3.4% active; AID 628;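 active = calcium fluorescence response, raw or row-and-column corrected B-score, differing from the plate sample mean either way at a set confidence level, mostly lower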
M1 agonist = agonists of M1 muscarinic receptor | B-score at 10 µM | 64,000 tested, 3% active | CHO-M1 cells, Fluo-4 calcium fluorescence, agonist mode; stronger effect = higher value;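 active = fluorescence rise, raw or as B-score row- and column-corrected plate score, outside the 99.7% band of its plate's samples, either direction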
FXIa inh mix = blocks human factor XIa in pooled compound mixtures; P03951; 62,000 tested, 0.19% active; purified FXIa, fluorogenic substrate; inhibition, % at 5 µM;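 note: each value is inhibition by a whole ten-compound pool holding the compound; 0% = enzyme with no mixture and 100% = wells lacking enzyme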
D1 mod = allosterically modulates the human D1 dopamine receptor; HEK293 D1, CRE-luciferase, dopamine EC30 potentiation; actives deviate in either direction; B-score at 10 µM; 58,000 tested, 5.9% active; AID 641;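 active = luminescence count or its row- and column-corrected plate score outside the 99.7% band of the plate's sample wells, on either side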
hDAT+cocaine = modulates human dopamine transporter uptake under cocaine; AID 449768; B-score at 10 µM; 110,000 tested, 1.3% active; LLC-PK1 hDAT cells, [14C]-dopamine uptake with cocaine IC80; actives deviate in either direction; Q01959;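 active = Z score or B-score, a plate-position-corrected score, falls beyond the plate's 99.7% confidence bounds, in either direction; inactive = both scores lie inside the 99.7% bounds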;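 note: scored against the spread of the other compound wells on the same plate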
Target sequence (Q01959 whole entry, looked up): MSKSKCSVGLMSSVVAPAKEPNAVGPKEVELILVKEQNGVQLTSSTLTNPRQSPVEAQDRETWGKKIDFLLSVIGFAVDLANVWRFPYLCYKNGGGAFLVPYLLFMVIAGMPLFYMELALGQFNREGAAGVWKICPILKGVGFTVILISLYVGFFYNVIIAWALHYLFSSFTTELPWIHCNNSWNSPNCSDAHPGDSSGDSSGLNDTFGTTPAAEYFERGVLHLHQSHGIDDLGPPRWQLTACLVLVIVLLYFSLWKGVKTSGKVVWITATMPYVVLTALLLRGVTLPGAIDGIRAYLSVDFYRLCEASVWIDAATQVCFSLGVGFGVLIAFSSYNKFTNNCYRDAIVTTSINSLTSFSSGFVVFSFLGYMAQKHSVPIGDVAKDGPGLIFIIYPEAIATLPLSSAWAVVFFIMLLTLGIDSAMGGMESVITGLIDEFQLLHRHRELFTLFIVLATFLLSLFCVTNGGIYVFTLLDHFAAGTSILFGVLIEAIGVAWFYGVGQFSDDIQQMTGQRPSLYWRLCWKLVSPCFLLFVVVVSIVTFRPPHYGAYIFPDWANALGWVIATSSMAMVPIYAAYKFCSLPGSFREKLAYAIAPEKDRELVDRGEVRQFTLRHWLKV
FXIIa inh mix = factor XIIa (human) inhibition, mixture screen; purified FXIIa, fluorogenic substrate, pooled mixtures; inhibition, % at 5 µM; 62,000 tested, 0.2% active; AID 684;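 note: 0% = enzyme without compound and 100% = no enzyme blank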
* hit, by the source's call; nt = no result shown. Rows were chosen to be rich in hits. Some 7.4% of all compounds tested hit in one or more screens of this group. Cut-off read from the data, not from the text of the source, unless noted: active = inhibition above about 20% (passing the limit was not always enough); inactive = the rest.

SMILES	M1 antagonist	M1 agonist	FXIa inh mix	D1 mod	hDAT+cocaine	FXIIa inh mix
CCCNC(=O)c1onc(CSc2ccccn2)c1C(=O)NCCC	nt	nt	nt	nt	0.353	nt
COc1cccc2cc(C(=O)C3=C(O)C(=O)N(CCCN4CCOCC4)C3c3ccncc3)oc12 (stereo not given)	0.175	2	-2.4	1.11	nt	11.9
O=S(=O)(c1cccc(-c2nnc(-c3cccnc3)o2)c1)N1CCCCC1	nt	nt	6.7	nt	1.75	-1.6
Cc1ccc(-n2nc3ccc(N)cc3n2)cc1	-0.669	-0.131	10.8	-4.44*	-0.188	1.3
CC1CCN(c2nc3ccccc3nc2C(C#N)C(=O)OC2CCCCC2)CC1 (stereo not given)	1.49*	3.18	6.0	-0.443	-0.644	0.3
Cc1occc1-c1nnc(SCC(=O)N2CCCc3ccccc32)n1Cc1ccco1	-0.0892	0.659	1.8	-2.62*	0.22	0.9
Nc1cccc(-n2nncc2-c2ccccc2)c1	-0.0882	-2.5	2.0	-0.294	-0.0168	-17.1
O=C(NCc1nc2ccccc2[nH]1)C1=C[C@@H](c2ccccc2)C[C@@H](OCCCCO)O1	nt	nt	nt	nt	3.15*	nt
Cc1ccccc1N1C(=O)c2ccccc2N2C(=O)c3ccccc3C12 (stereo not given)	nt	nt	nt	nt	0.274	nt
Cc1ccc2nc(N3CCN(C=O)CC3)nc(-c3ccccc3)c2c1	nt	nt	nt	nt	2.84*	nt
COc1ccccc1N1C(=O)c2ccccc2NC1C(OC)OC (stereo not given)	nt	nt	nt	nt	-1.36	nt
CCOC(=O)CN1CC23C=CC(O2)C(C(=O)N2CCN(c4ccc(F)cc4)CC2)C3C1=O (stereo not given)	0.266	0.23	8.7	-0.319	-0.465	6.6
Cc1ccc(N2C(=O)C3C(C2=O)C2C=CC3C23CC3)cc1 (stereo not given)	-0.578	-0.636	-6.2	-1.14	0.373	-12.9
COC(=O)CN1CCN(C(c2ccccc2)c2ccccc2)CC1	-0.593	-0.0408	0.4	0.481	0.375	-1.1
COc1ccc(-c2csc(N3CCOCC3)n2)cc1OC	0.0468	0.581	0.7	12.9*	0.881	8.6
Cc1ccc(C(=O)Nc2cc(C)c(OCC(=O)N3CCOCC3)c(C)c2)cc1	nt	nt	nt	nt	2.26*	nt
CC(NC(=O)c1ccccc1F)C(=O)O (stereo not given)	nt	nt	nt	nt	0.358	nt
Cc1nc(N2CCC(C)CC2)c2nnn(Cc3ccccc3)c2n1	nt	nt	nt	nt	3.08*	nt
CCCc1cc(=O)[nH]c(SCC(=O)Nc2nonc2N)n1	-2	0.0427	4.2	-0.418	-0.315	-25.4
CCCCCOC(=O)C1C2C=CC3(CN(c4ccccc4C)C(=O)C13)O2 (stereo not given)	0.574	0.448	2.1	-0.343	-0.238	-16.1
CCOC(=O)c1sc2nc(SCC#N)n(CC3CCCO3)c(=O)c2c1C (stereo not given)	-0.0781	1.15	22.5*	0.975	-0.108	7.3
Cc1ccc(C2=CC(c3ccc(C)cc3)n3ncnc3N2)cc1 (stereo not given)	nt	nt	nt	nt	-0.0587	nt
COc1cccc(-n2c(SCC(=O)OC(C)C)nnc2-c2cccnc2)c1	2.65*	0.759	17.5	-0.0422	0.604	1.6
NC(=O)c1ccccc1NS(=O)(=O)c1cccs1	0.0186	0.676	9.2	0.915	-3.16*	0.2
Cc1nnc(NC(=O)c2cccc(NC(=O)C(C)C)c2)s1	nt	nt	nt	nt	-7*	nt
SMILES	M1 antagonist	M1 agonist	FXIa inh mix	D1 mod	hDAT+cocaine	FXIIa inh mix
Cc1cc(C(=O)COC(=O)c2ccccc2O)c(C)n1Cc1cccs1	nt	nt	nt	nt	1.21	nt
CCOc1ccc(NC(=O)CN2CCN(CC(=O)c3ccc(OCC)cc3)CC2)cc1	0.377	-0.425	4.0	-1.14	1.98*	5.7
CS(=O)(=O)N(CC(=O)N/N=C/c1cc([N+](=O)[O-])ccc1Cl)c1ccccc1	nt	nt	nt	nt	1.96*	nt
O=C(O)Cn1cc(C(=O)c2cccs2)c2ccccc21	1.16	0	-25.9	-0.293	-0.59	14.5
CCC(CO)Nc1ncnc2c1cnn2-c1ccc(OC)cc1 (stereo not given)	0.123	0.171	0.9	-2.98	-0.775	3.8
CCOc1ccc(C(=O)NC2CCN(C(=O)NCc3ccccc3)CC2)cc1	-0.101	-0.0748	4.8	-0.613	0.609	1.7
CCOC(=O)[C@H](CCc1ccccc1)N[C@@H](C)C(=O)N1Cc2ccccc2C[C@H]1C(=O)O	nt	nt	nt	nt	1.33	nt
c1ccc2c(c1)OCC(c1nnc3sc(-c4ccc5c(c4)OCO5)nn13)O2 (stereo not given)	-0.00253	1.28	5.5	0.753	-8.61*	-13.2
COc1ccccc1N1CCN(C(=O)c2oc3ccccc3c2C)CC1	-4.47*	0.768	3.9	-0.904	nt	-16.8
O=C(/C=C/c1ccccc1)NC(NC(=S)Nc1ccc(Cl)cc1)C(Cl)(Cl)Cl (stereo not given)	nt	nt	nt	nt	-2.76*	nt
O=C(NC1CCCC1)c1c[nH]c2ccc(F)cc2c1=O	-0.606	-0.595	5.6	1.61	4.49*	-1.3
COC(=O)CCn1nnc(-c2ccc(C(C)C)cc2)n1	-0.612	0.00585	4.6	-2.52*	0.00372	-0.2
CCc1nnc(NC(=O)c2cnccn2)s1	0.0112	0	21.2*	0.0681	-1.29	1.6
CC(C)OP(=O)(OC(C)C)C1(O)C(=O)Nc2ccccc21 (stereo not given)	nt	nt	nt	nt	1.08	nt
Cc1ccc(-c2nc(Nc3ccccc3)n[nH]2)cc1	0	0.522	-0.5	-1.4	-3*	5.1
O=C(c1ccccc1)c1ccc(CN2C(=O)c3ccccc3C2=O)o1	-0.733	-0.0486	2.8	1.02	3.41*	3.9
CC1CCCC(C)N1C(=O)CSc1nnnn1Cc1ccccc1 (stereo not given)	-0.574	0.482	-0.2	6.06*	1.01	-1.6
CC1CCCC(C)N1CCNC(=O)Nc1ccc(Cl)cc1 (stereo not given)	nt	nt	nt	nt	1.49	nt
COc1ccccc1-c1nc(-c2ccc(Br)cc2)no1	-0.202	0.954	2.6	nt	0.121	28.6*
O=C(Nc1nc2ccccc2[nH]1)c1ccccc1F	0.191	-0.82	8.1	-7.94*	0.937	-5.7
O=C(COC(=O)c1cccs1)c1ccc2c(c1)OCCO2	0.0336	0.487	4.0	-2.97*	0.44	2.3
CC1(C)NC(=O)N(CC(O)COc2ccccc2C(=O)N2CCCCC2)C1=O (stereo not given)	0.499	-0.181	-7.6	0.117	0.17	9.0
O=C(CN1C(=O)NC2(CCCc3ccccc32)C1=O)NCc1ccco1 (stereo not given)	nt	nt	nt	nt	-0.736	nt
NC(=O)CSc1nnnn1-c1ccc2c(c1)OCCO2	nt	nt	nt	nt	-0.307	nt
CCCCn1c2nc3ccccc3nc2c2c(=O)n(CCC(C)C)cnc21	-1.79	0.0391	4.5	1.66	1.04	4.5
Cc1cc(C)cc(N2CCCn3c2nc2c3c(=O)n(CC(=O)OCc3ccccc3)c(=O)n2C)c1	-0.336	-0.204	8.6	-1.11*	0.172	2.4
CC1CN(c2nc3c(c(=O)n(C)c(=O)n3C)n2Cc2c(Cl)cccc2Cl)CC(C)O1 (stereo not given)	3.16*	-0.276	-1.6	0.686	nt	2.3
Cn1c(=O)[nH]c(=O)c2c1nc(N1CCN(c3cccc(Cl)c3)CC1)n2CCCc1ccccc1	-0.0037	-0.147	13.0	-0.913	0.977	0.2
CN(C)c1ccc(/C=C/c2cc[n+](C)cc2)cc1	nt	nt	nt	nt	-3.71*	nt
CCCCCSc1nc2c(c(=O)[nH]c(=O)n2C)n1CC	0.22	0.299	11.2	8.99*	0.195	10.4
